The values below come from PubChem BioAssay (Tox21).

“And” between values parts separate entries of the source, which are not always exact repeats. Equal values may be shown once. Inconclusive results are not listed. Where a structure was tested more than once in an assay, its records may differ in their call. The source made the active and inactive calls. Unless noted, calls follow the shape of the dose curve; as a rule, active = well fitted curve in the direction sought with a large enough effect in the repeat runs; inconclusive = weak or mixed curves; inactive = no such curve, though single readings can be large; an effect the other way counts as inactive or inconclusive.

Assay [1] is described as follows: qHTS assay to identify small molecule agonists of the estrogen receptor beta (ER-beta) signaling pathway - cell viability counter screen (AID 1259380). Also: nearly all actives have a fitted effect of over 30% in size. Also: potency is read from the fitted curve at half-maximal effect. The procedure, abridged: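 Cell viability counter screen: CellTiter-Glo luminescence (30 min, room temperature) measured in the same wells as the beta-lactamase readout, after 16 hr compound exposure at 37C of ER-beta-bla HEK293T cells in 2% charcoal-stripped FBS medium.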
Background: In qHTS, concentration-response curves come from the screen itself.

Assay [2] can be described thus: qHTS assay to identify small molecule antagonists of the estrogen receptor beta (ER-beta) signaling pathway - cell viability counter screen (AID 1259382). Also: nearly all actives have a fitted effect of over 55% in size. Also: potency is read from the fitted curve at half-maximal effect. An outline of the steps: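 Cytotoxicity was measured in the same wells by CellTiter-Glo luminescence after 30 min at room temperature. Cells were ER-beta-bla HEK293T in charcoal-stripped serum, given compound together with 1 nM E2 and incubated 16 h at 37C.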

The nature of assay [3]: qHTS assay to identify small molecule agonists of the estrogen receptor alpha (ER-alpha) signaling pathway in the presence of an antagonist - cell viability counter screen (AID 1259386). Also: nearly all actives have a fitted effect of over 30% in size. Also: potency is read from the fitted curve at half-maximal effect. An outline of the steps: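 Compounds tested at 15 concentrations for 22 h at 37C alongside 10.0nM (final) ICI-182,780 antagonist, in VM7Luc4E2 cells grown in phenol red-free, charcoal-stripped medium. Viability read by CellTiter-Fluor fluorescence after 1 h reagent incubation.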

Assay [4] can be described thus: qHTS assay to identify small molecule antagonists of the progesterone receptor (PR) signaling pathway - cell viability counter screen (AID 1346798). Also: nearly all actives have a fitted effect of over 50% in size. Also: potency is read from the fitted curve at half-maximal effect. The procedure, abridged: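 Counter screen for cytotoxicity: viability of PR-UAS-bla HEK293T cells was measured with CellTiter-Glo luminescence following 16 hr compound exposure in the presence of R5020.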
The nature of assay [5]: qHTS assay to identify small molecule agonists of the progesterone receptor (PR) signaling pathway - cell viability counter screen (AID 1346799; calls by dose curve; also: nearly all actives have a fitted effect of over 45% in size; also: potency is read from the fitted curve at half-maximal effect). The procedure, abridged:
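Cells (PR-UAS-bla HEK293T) are plated at 3,000/well in 2% charcoal-stripped FBS medium, rested 6 hr, dosed and incubated 16 hr at 37C. CellTiter-Glo is then added and luminescence measured after 30 min at room temperature.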

Assay [6] in a line: qHTS assay to identify small molecule antagonists of the TGF-beta/Smad signaling pathway - cell viability counter screen (AID 1346824). Also: nearly all actives have a fitted effect of over 50% in size. The procedure, abridged:
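SBE-bla HEK 293T cells, incubated overnight, then compound plus 0.25 ng/mL TGF-beta1 (stock added) for 5 hr at 37 C. Viability was read in the same wells by CellTiter-Glo luminescence after 30 min at room temperature.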

Assay [7] can be described thus: qHTS assay to identify small molecule agonists of the TGF-beta/Smad signaling pathway - cell viability counter screen (AID 1346829). Also: nearly all actives have a fitted effect of over 45% in size. Also: potency is read from the fitted curve at half-maximal effect. An outline of the steps:
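In parallel with the Smad reporter read, viability of HEK 293T cells stably carrying SBE-bla is quantified by ATP luminescence following 5 hr compound treatment.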

Assay [8] can be described thus: qHTS assay to identify small molecule agonists of the TGF-beta/Smad signaling pathway (AID 1346859; active = well fitted activation curve with a large enough effect in the signal ratio in the repeat runs, not every such curve was filed as active; the % refers to the signal ratio; also: series mostly up to about 77 µM). The procedure, abridged:
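Reporter line: HEK 293T with stably integrated SBE-controlled beta-lactamase. Compound exposure lasts 5 hr at 37 C and 5% CO2; substrate loading follows for 2 hr at room temperature, with emission read at 460 and 530 nm.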

In assay [9] the target is Thyrotropin-releasing hormone receptor (Homo sapiens) (UniProt P34981). Put plainly: qHTS assay to identify small molecule antagonists of the thyrotropin-releasing hormone receptor (TRHR) signaling pathway (AID 1346877; active = well fitted inhibition curve with a large enough effect in the repeat runs, not every such curve was filed as active; also: potency is read from the fitted curve at half-maximal effect). The procedure, abridged: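 Antagonist mode: after a 5 min room-temperature compound exposure, cells were stimulated with 1 nM (final) TRH. Dye-loaded TRHR-HEK293 cells were used, and calcium-dependent fluorescence was followed for 3 min, with 15-point titrations run in triplicate.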

The target is the same in assay [10]. The experiment in a line: qHTS assay to identify small molecule agonists of the thyrotropin-releasing hormone receptor (TRHR) signaling pathway (AID 1346891; calls by dose curve; also: potency is read from the fitted curve at half-maximal effect;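 as to activation: HEK293 cells expressing TRHR with calcium dye readout; series mostly up to about 58 µM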). The procedure, abridged: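 Cells: TRHR-Hek293, seeded and incubated 18 h. Dye loading: 2 h at 37 °C. Compound added from DMSO stock by pin tool. Read-out: kinetic calcium fluorescence over 3 min.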
Assay [11] can be described thus: Human pregnane X receptor (PXR) small molecule agonists, qHTS cell viability counter screen (AID 1346977). Also: nearly all actives have a fitted effect of over 50% in size. Also: potency is read from the fitted curve at half-maximal effect. An outline of the steps: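 Cytotoxicity counter screen run in the same wells as the PXR luciferase assay, using PXR-Luc HepG2 cells in charcoal-stripped serum medium. Viability: CellTiter-Fluor fluorescence after 24hr compound treatment.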
Assay [12] addresses Androgen receptor (Homo sapiens) (UniProt P10275). The experiment in a line: qHTS assay to identify small molecule agonists of the androgen receptor (AR) signaling pathway in the presence of an antagonist (AID 1259381; calls by dose curve; also: nearly all actives have a fitted effect of over 15% in size; also: potency is read from the fitted curve at half-maximal effect). The procedure, abridged: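 Agonist-mode confirmation run against 3.0 uM final nilutamide: compounds titrated at 15 concentrations onto MDA-kb2 MMTV-luciferase reporter cells. Luminescence measured with ONE-Glo following 16 hr incubation, 37C, 0% CO2.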

Assay [13] in a line: qHTS assay to identify small molecule agonists or antagonists of the thyroid stimulating hormone receptor (TSHR) signaling pathway - wild type cell line counter screen (AID 1259384; calls by dose curve). The procedure, abridged:
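Wild-type Hek293 cells, 800/well, 18 h at 37C, then compound with Ro20-1724 for 30 min RT. cAMP by HTRF (cAMP-d2/anti-cAMP cryptate), 1 h RT, fluorescence read. 15 concentrations, triplicates.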

Assay [14] deals with Thyrotropin receptor (Homo sapiens) (UniProt P16473). Put plainly: qHTS assay to identify small molecule antagonists of the thyroid stimulating hormone receptor (TSHR) signaling pathway (AID 1259385; calls by dose curve; also: nearly all actives have a fitted effect of over 20% in size; also: potency is read from the fitted curve at half-maximal effect). The procedure, abridged: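 TSHR-HEK293 cells (800/well) plated 18 h, then compounds with Ro20-1724 and TSH at 1.5 ng/mL final, 30 min at room temperature. cAMP quantified by HTRF (cAMP-d2/anti-cAMP-cryptate, 1 h); 15 concentrations in triplicate.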

The target of assay [15] is Estrogen receptor (Homo sapiens) (UniProt P03372). The experiment in a line: qHTS assay to identify small molecule agonists of the estrogen receptor alpha (ER-alpha) signaling pathway in the presence of an antagonist (AID 1259383; calls by dose curve; also: top concentration of the series differs between compounds; nearly all actives have a fitted effect of over 15% in size). An outline of the steps:
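Agonist-mode confirmation run in the presence of 10.0nM (final) ICI-182,780 antagonist. The reporter was ERE-driven luciferase in VM7Luc4E2 cells, grown in charcoal-stripped serum. Cells were exposed to 15-concentration compound series for 22hr, then ONE-Glo luminescence was read.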

Assay [16] addresses Progesterone receptor (Homo sapiens) (UniProt P06401). The experiment in a line: qHTS assay to identify small molecule agonists of the progesterone receptor (PR) signaling pathway (AID 1346784; calls by dose curve; also: nearly all actives have a fitted effect of over 30% in size). The procedure, abridged: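 Cells (PR-UAS-bla HEK 293T, GripTite) were plated in assay medium containing 2% charcoal-stripped FBS and incubated 6 hr. Test compounds in DMSO were added for 16 hr at 37C. FRET substrate was then loaded for 2 hr at room temperature before fluorescence reading.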

Assay [17] has the same target. Put plainly: qHTS assay to identify small molecule antagonists of the progesterone receptor (PR) signaling pathway (AID 1346795; active = well fitted inhibition curve with a large enough effect in the signal ratio in the repeat runs, not every such curve was filed as active; the % refers to the signal ratio; also: potency is read from the fitted curve at half-maximal effect). An outline of the steps:
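Antagonist mode: compounds tested against 1 nM (final) promegestone stimulation in HEK293T cells expressing PR-UAS-bla reporter, 16 hr at 37C, 5% CO2; beta-lactamase activity detected via B/G FRET substrate after 2 hr at room temperature.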

Chain of Progesterone receptor (Homo sapiens) (P06401 whole entry, looked up): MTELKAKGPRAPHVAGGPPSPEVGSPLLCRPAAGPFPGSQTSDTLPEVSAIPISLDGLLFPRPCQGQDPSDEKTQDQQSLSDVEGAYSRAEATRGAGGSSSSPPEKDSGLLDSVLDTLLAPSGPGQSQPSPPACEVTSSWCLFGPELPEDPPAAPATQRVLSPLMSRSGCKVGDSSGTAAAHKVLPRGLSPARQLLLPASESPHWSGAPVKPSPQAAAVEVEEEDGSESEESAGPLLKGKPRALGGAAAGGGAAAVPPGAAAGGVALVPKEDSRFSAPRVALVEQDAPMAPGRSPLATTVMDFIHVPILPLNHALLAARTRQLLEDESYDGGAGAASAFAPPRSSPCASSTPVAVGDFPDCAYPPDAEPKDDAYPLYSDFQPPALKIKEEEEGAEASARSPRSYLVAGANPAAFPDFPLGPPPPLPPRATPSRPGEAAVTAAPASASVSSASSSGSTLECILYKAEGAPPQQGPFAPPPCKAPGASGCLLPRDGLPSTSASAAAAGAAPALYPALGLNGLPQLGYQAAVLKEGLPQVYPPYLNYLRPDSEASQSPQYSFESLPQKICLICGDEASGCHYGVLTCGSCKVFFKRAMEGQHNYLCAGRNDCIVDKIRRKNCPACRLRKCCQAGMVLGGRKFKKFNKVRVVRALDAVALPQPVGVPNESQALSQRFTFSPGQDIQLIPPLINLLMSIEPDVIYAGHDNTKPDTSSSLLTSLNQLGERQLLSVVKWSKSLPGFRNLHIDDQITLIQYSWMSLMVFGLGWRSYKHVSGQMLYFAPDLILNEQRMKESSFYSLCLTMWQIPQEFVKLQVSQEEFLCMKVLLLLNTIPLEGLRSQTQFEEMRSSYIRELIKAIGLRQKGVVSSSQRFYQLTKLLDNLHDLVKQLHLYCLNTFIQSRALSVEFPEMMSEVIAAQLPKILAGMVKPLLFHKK
Chain of Thyrotropin-releasing hormone receptor (Homo sapiens) (P34981 whole entry, looked up): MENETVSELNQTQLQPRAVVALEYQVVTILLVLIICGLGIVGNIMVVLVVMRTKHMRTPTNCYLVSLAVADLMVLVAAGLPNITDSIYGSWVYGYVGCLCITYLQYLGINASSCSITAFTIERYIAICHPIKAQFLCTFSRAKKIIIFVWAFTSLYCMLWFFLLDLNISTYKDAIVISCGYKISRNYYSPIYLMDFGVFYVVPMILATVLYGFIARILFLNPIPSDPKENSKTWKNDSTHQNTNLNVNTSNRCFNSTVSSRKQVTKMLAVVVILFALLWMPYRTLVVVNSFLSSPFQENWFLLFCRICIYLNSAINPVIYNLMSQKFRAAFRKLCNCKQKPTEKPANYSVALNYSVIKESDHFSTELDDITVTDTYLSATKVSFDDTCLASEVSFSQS
Chain of Estrogen receptor (Homo sapiens) (P03372 whole entry, looked up): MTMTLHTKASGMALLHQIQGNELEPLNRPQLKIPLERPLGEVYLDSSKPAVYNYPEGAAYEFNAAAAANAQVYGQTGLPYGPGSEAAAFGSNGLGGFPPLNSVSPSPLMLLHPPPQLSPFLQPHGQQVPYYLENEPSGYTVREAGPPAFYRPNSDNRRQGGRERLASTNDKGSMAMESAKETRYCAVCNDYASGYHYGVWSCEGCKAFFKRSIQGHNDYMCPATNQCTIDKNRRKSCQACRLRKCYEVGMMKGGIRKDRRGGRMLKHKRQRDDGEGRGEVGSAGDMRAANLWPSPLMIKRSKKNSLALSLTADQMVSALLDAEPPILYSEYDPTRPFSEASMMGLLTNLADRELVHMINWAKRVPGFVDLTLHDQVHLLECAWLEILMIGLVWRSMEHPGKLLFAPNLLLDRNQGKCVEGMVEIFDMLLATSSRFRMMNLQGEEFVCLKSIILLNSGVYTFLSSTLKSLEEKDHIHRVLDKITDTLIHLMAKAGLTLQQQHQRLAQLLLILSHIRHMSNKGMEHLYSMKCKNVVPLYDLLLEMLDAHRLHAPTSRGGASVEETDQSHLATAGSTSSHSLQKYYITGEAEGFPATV
Chain of Thyrotropin receptor (Homo sapiens) (P16473 whole entry, looked up): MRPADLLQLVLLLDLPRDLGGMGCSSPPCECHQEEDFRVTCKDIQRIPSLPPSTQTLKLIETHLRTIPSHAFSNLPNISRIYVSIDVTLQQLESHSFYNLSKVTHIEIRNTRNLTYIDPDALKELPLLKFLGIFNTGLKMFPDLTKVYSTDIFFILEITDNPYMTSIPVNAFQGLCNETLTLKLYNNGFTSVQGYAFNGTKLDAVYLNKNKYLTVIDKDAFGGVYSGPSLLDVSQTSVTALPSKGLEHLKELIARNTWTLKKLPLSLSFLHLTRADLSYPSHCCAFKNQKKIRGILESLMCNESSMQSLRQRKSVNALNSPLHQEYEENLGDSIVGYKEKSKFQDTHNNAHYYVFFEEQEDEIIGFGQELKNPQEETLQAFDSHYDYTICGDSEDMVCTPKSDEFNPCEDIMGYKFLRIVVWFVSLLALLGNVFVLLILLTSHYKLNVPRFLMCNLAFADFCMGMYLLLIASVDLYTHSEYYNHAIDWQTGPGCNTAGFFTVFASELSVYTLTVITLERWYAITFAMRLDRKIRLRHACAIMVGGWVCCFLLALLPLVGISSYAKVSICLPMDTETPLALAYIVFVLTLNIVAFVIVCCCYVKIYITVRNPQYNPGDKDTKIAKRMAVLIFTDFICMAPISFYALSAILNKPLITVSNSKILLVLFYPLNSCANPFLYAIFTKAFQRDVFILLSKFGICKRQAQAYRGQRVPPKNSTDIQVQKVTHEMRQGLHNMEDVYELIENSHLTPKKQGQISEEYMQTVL
Chain of Androgen receptor (Homo sapiens) (P10275 whole entry, looked up): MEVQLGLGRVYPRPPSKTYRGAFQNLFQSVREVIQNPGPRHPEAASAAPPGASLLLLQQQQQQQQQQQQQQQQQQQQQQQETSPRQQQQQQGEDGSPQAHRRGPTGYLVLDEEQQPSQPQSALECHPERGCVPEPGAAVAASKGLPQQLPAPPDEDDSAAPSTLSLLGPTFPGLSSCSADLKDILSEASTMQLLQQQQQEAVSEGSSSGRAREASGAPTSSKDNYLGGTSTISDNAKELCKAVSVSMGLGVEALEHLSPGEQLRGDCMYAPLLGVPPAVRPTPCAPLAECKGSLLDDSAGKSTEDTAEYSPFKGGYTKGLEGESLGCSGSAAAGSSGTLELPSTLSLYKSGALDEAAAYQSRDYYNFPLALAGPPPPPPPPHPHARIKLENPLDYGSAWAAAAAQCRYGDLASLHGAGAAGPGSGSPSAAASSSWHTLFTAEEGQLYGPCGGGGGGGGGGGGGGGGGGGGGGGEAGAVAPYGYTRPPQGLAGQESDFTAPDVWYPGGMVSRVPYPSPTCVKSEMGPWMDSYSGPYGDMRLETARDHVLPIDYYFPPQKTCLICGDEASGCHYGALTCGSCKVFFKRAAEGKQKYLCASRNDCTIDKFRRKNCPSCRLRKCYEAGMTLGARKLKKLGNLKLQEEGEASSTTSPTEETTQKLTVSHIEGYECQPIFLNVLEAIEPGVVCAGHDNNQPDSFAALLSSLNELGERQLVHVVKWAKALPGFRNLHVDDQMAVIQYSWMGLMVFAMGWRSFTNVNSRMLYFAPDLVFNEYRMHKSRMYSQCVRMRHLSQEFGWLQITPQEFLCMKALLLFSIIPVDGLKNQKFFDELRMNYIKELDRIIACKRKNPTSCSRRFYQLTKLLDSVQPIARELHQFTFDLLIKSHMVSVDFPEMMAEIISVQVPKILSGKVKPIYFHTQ

Take `CCN(CC)CCNc1ccc(CO)c2sc3ccccc3c(=O)c12`: the Potency was 10.6 µM (active) in assay [1]; 11.9 µM (active) in assay [2]; 10.6 µM (active) in assay [3]; 15 µM (active) in [4]; 13.3 µM (active) in assay [5]; 7.5 µM (active) in [11]. Also, the Potency entry in [6], in assay [7], in assay [8], in assay [9] and in [10] was “inactive” each time.
`CC1=C(/C=C/C(C)=C/C=C/C(C)=C/C(=O)Nc2ccc(O)cc2)C(C)(C)CCC1`: the Potency is 62.7 µM (active) and 26.6 µM (active) in assay [1]; 8.85 µM (active) and inactive in assay [12]; 70.3 µM (active) in [2]; 31.4 µM (active) and 13.3 µM (active) in [3]; 49.8 µM (active) and 26.6 µM (active) in assay [11]. Further, in [13], the result was inactive. For the same compound, the Potency result in [14], in [6], in assay [8], in assay [9] and in [10] was “inactive” in each case.
For the compound `CCCOc1sc(C(=O)N2CCC(c3cc(CN)ccc3F)CC2)c(C)c1Br`, the Potency entry in [12] and in assay [15] was “inactive” throughout. Besides, the Potency was 25 µM (active) in [2]; 56 µM (active) in assay [14]; 25 µM (active) in assay [4]; 19.9 µM (active) in assay [5]; 44.9 µM (active) in [7]; 27.6 µM (active) in [9]. Also, the Potency in [10] is 31.8 µM (active); in assay [11] it was 28.1 µM (active). In addition, the outcome in assay [13] was inactive.
With `COc1cc(C=C2CCC/C(=C\c3ccc(O)c(OC)c3)C2=O)ccc1O`, the Potency result in assay [12], in [15], in [7], in assay [8], in assay [9] and in assay [10] was “inactive” each time. In [13], the call was inactive. Besides, the Potency in assay [11] is 29.8 µM (active).
As for `COc1ccc2sc(C(=O)Nc3nnn[nH]3)c(OC(C)C)c2c1`, the Potency is 6.83 µM (active) in assay [1], 54.3 µM (active) in [17] and 24.2 µM (active) in assay [11]. Besides, the Potency entry in assay [15], in assay [14], in [4] and in assay [6] was “inactive” in each case. Besides, the compound was classed as inactive in assay [13] and in [16].
Consider `C(=C/c1ccccc1)/c1ccccc1`, for which the Potency entry in assay [1], in assay [2], in assay [15], in assay [14], in assay [3] and in assay [4] was “inactive” throughout. The Potency result in [5], in [6], in [7], in [8], in [9] and in [10] was “inactive” throughout. The Potency entry in assay [11] was “inactive”. Besides, in [13], the outcome was inactive.
Take `CC(C)c1cccc(C(C)C)c1N1C(=O)c2ccc(O)cc2C1=O`: the Potency result in assay [14], in [3], in assay [6], in [7], in assay [9] and in [10] was “inactive” in each case. Further, the Potency entry in assay [11] is “inactive”. Moreover, the compound was called inactive in assay [16]. Moreover, the Potency in [17] was 6.11 µM (active).
With `CC(=O)Oc1ccc(C2(c3ccc(OC(C)=O)cc3)C(=O)Nc3ccccc32)cc1`, the Potency result in [1], in assay [2], in assay [15], in [6], in assay [8] and in assay [11] was “inactive” each time. Besides, the compound was called inactive in assay [13] and in [16]. In addition, the Potency in [3] is 0.668 µM (active).
In the case of `C[C@]12CC[C@H]3C(=CCc4cc(O)ccc43)[C@@H]1CCC2=O`, the Potency was 27.3 µM (active) in [1], 5.45 µM (active) in [12] and 30.6 µM (active) in assay [2]. The call in assay [13] and in [16] was inactive. The Potency result in assay [3], in assay [6], in [7], in assay [8], in assay [9] and in assay [10] was “inactive” each time. The Potency result in assay [11] is “inactive”.
In the case of `CCCCCCOc1cc(C)c(O)c(C)c1C`, the Potency is 55.1 µM (active) in assay [1], 61.9 µM (active) in assay [2], 55.1 µM (active) in assay [14] and 61.9 µM (active) in [11]. Also, the call in assay [13] was inactive. For the same compound, the Potency entry in assay [7], in assay [8], in assay [9] and in [10] was “inactive” each time.
`Oc1c(Br)cc(Br)c2cccnc12`: the results for the Potency in assay [1] and in [17] were 1.19 µM (active) and 2.66 µM (active), respectively. Further, the Potency entry in [15], in [14], in assay [3], in [5], in assay [6] and in [7] was “inactive” throughout. Further, in assay [8], the Potency result was “inactive”. Further, the call in [13] was inactive.
Consider `OCCC(O)CO` (stereo not drawn), for which the Potency result in assay [1], in assay [2], in assay [15], in assay [14], in assay [17] and in assay [4] was “inactive” each time. Besides, the Potency entry in [5], in assay [6], in assay [7], in [8], in assay [9] and in [10] was “inactive” throughout. In assay [11], the Potency result was “inactive”. Moreover, the call in [13] and in [16] was inactive.
